Screens as filed in PubChem BioAssay.
D2 PAM-1: positive allosteric modulators of human D2 dopamine receptor; 0.34% of 340,000 active; HEK293 T-REx D2, calcium flux, EC20 dopamine potentiation; potentiation, % at 10 µM; P14416;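 active = potentiation over 3 SD above the plate norm, cut at about 30% in these data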
Target sequence (P14416 whole entry, looked up): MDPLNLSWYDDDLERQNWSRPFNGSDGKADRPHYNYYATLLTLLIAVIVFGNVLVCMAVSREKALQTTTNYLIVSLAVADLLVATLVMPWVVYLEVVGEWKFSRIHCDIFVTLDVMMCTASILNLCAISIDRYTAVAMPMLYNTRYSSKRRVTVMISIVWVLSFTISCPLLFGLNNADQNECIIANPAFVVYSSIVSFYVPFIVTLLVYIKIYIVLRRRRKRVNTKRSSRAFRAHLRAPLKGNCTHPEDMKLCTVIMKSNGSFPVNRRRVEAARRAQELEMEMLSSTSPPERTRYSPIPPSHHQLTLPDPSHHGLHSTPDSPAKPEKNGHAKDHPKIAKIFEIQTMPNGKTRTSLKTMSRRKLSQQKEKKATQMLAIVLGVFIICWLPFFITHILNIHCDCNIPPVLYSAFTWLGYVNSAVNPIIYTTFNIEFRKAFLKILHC
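Tetracycline-induced Hek293 Trex D2 cells, force-coupled to calcium, loaded with no-wash calcium dye. Compound added with 180 s kinetic read for agonism, then EC20 dopamine and a further 180 s read for potentiation.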
D2 PAM-2: human D2 receptor positive allosteric modulation | potentiation, % (no concentration beside the values) | DiscoveRx D2 beta-arrestin cells, luminescence, 90 min; 100% = 57 uM dopamine signal | 0.23% of 360,000 active | AID 624464 | P14416; in the data active = potentiation above about 50%; inconclusive = mostly about 30% to 49%
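D2 cells co-treated with compound plus 50 nM dopamine (EC20) for 90 min at 37 deg C to detect potentiation. Beta-arrestin recruitment was read as enzyme-fragment luminescence after 1 h at ambient temperature. Full response was set by 57 uM dopamine.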
D2 antag: antagonists of human D2 dopamine receptor; P14416; HEK293 TREx D2 cells, calcium flux, dopamine EC80; inhibition, % at 10 µM; 2% of 340,000 active; in the data active = inhibition above about 30%; inactive = below that, where a call was filed
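Tetracycline-induced HEK293 T-REx cells expressing D2 force-coupled to calcium signalling were dye-loaded, exposed to compound for 180 s, then challenged with an EC80 of dopamine; calcium flux was followed kinetically for a further 180 s.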
D2 ag-1: agonists of human D2 dopamine receptor; activation, % at 2 µM; 0.53% of 340,000 active; P14416; AID 485358; HEK293 T-REx D2 cells, calcium flux agonist mode;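 active = activation over 3 SD above normal in the single-dose calcium agonist read, cut at about 30% in these data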
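Tetracycline-induced HEK293 T-REx cells with force-coupled D2 receptor, plated overnight at 30 C, loaded with no-wash calcium dye. After a 10 s baseline, compound was pin-added and calcium flux read kinetically for 180 s; calcium rises flagged agonists.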
D2 ag-2: activates the human D2 dopamine receptor; P14416; DiscoveRx PathHunter D2 beta-arrestin, luminescence, 90 min; 100% = 57 uM dopamine signal; activation, % (no concentration beside the values); 0.084% of 360,000 active; AID 624465; in the data active = activation above about 40%; inconclusive = between about 15% and that limit
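DiscoveRx PathHunter D2 beta-arrestin cells (2,100/well) attached overnight, then compound-stimulated 90 min at 37 C in HBSS/10 mM HEPES/0.1% Tween-20 buffer; beta-galactosidase complementation read by luminescence after 1 h at ambient temperature. Dopamine 57 uM final (EC100) as control.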
Of the large screens only hits and unclear results are named; the others gave an inactive call; ! = a repeat was not active. Only some compounds are listed: those with a hit (about 2.4% of all), similar ones and a draw of the others.

COc1cc2c(cc1OC)C1Cc3ccc(OC)c(OC)c3CN1CC2 (stereo not given)	D2 antag 80
N#Cc1c(C(F)(F)F)cc(-c2cccs2)nc1SCC(=O)Nc1cccc(C(F)(F)F)c1	none (no result: D2 PAM-2, D2 antag, D2 ag-2)
CS(=O)(=O)Nc1ccc(C(=O)N2CCN(c3ccccc3F)CC2)cc1	D2 antag 63
COc1cc(/C=C2/CCC/C(=C\c3cc(O)c(OC)c(Cl)c3)C2=O)cc(Cl)c1O	D2 PAM-1 38
COC(=O)c1cnn2c(C)c(Cc3c(C)cc(C)cc3C)c(C)nc12	none (no result: D2 PAM-2, D2 antag, D2 ag-2)
CCN(c1ccccc1C)S(=O)(=O)c1nnc(NC(=O)c2ccccc2C)s1	none (no result: D2 PAM-2, D2 antag, D2 ag-2)
Cc1ccc(C)c(NC(=O)c2cnn(-c3cccc(F)c3)c2C2CCN(C(=O)OC(C)(C)C)CC2)c1	none (no result: D2 PAM-2, D2 antag, D2 ag-1, D2 ag-2)
COc1ccccc1Cn1c(CNS(=O)(=O)c2ccc(Cl)s2)nc2cccnc21	none (no result: D2 PAM-2, D2 antag, D2 ag-2)
OC(CN1CCN(c2ccccn2)CC1)Cn1c2ccccc2c2ccccc21 (stereo not given)	none
CC1CCC/C(=N/Nc2ccc([N+](=O)[O-])cc2[N+](=O)[O-])C1 (stereo not given)	D2 PAM-2 74
COC(=O)c1cc(CNC(=O)c2ccc(S(=O)(=O)N(C)c3ccccc3)cc2)ccc1OC	D2 antag 74.1
O=c1cc(C(Cl)(Cl)Cl)oc2c1ccc1ccccc12	D2 PAM-2 85.2
Cc1nc2ccn(Cc3cccs3)c(=O)c2cc1C(=O)Nc1ccccc1	none (no result: D2 PAM-2, D2 antag, D2 ag-2)
COc1ccc2[nH]c3c(c2c1)CCn1c-3nc2sc(C(=O)Nc3ccccc3)c(C)c2c1=O	D2 antag 39 (no result: D2 PAM-2, D2 ag-2)
CNC(=O)c1c[nH]c2ccc(S(=O)(=O)Nc3cccc(Cl)c3C)cc2c1=O	none (no result: D2 PAM-2, D2 antag, D2 ag-2)
COc1ccccc1CNC(=O)CCn1c(=O)c2ccccc2n(CC(=O)Nc2ccc(C)cc2C)c1=O	none (no result: D2 PAM-2, D2 antag, D2 ag-2)
CC(=NNC(=S)N1CC2CCC(CC2)C1)c1cnccn1	D2 PAM-2 97, D2 ag-2 inconclusive (no result: D2 PAM-1, D2 antag, D2 ag-1)
c1ccc(OCCOCCN2CCc3ccccc3C2)cc1	D2 antag 65
COc1ccc(-c2[nH]ncc2C(=O)NCc2ccccc2C)cc1	none (no result: D2 PAM-2, D2 antag, D2 ag-2)
Cn1c(=O)oc2cc(S(=O)(=O)N3CCC(C(=O)N4CC=C(c5ccccc5)CC4)CC3)ccc21	D2 antag 40.6
COc1ccc(NC(=O)C2CSC3c4ccccc4C(=O)N23)cc1 (stereo not given)	D2 antag 31.6
O=C(CNS(=O)(=O)c1ccccc1)OCC(=O)c1ccc(F)cc1	D2 PAM-1 36
Cc1ccc(CNC(=O)Nc2ccc3c(c2)N(C)C(=O)CS3)cc1	none
Cc1ccc(OCCCC(=O)Nc2nc3ccccc3[nH]2)cc1	none
FC(F)(F)c1cccc(Nc2c3c(nc4ccc(Cl)cc24)CCC3)c1	none (no result: D2 PAM-2, D2 antag, D2 ag-2)
O=C(NNC(=O)c1ccc([N+](=O)[O-])cc1)c1ccc(NS(=O)(=O)c2cccs2)cc1	none (no result: D2 PAM-1, D2 antag, D2 ag-1)
COc1cccc(N2CCN(C(=O)Cn3cnc4onc(-c5ccc(F)cc5)c4c3=O)CC2)c1	none (no result: D2 PAM-2, D2 antag, D2 ag-2)
N#Cc1c(C#N)c(SSc2c(C#N)c(C#N)c(N)n2-c2ccccc2)n(-c2ccccc2)c1N	D2 PAM-2 inconclusive (no result: D2 PAM-1, D2 antag, D2 ag-1)
N/C(=N\OS(=O)(=O)c1ccccc1)c1ccncc1	D2 PAM-2 96, D2 ag-2 inconclusive
CCOc1ccc(CNC(=O)C2CCN(C(=O)N3CC(CC)Oc4ccccc43)CC2)cc1 (stereo not given)	none (no result: D2 PAM-2, D2 antag, D2 ag-2)
CCc1cccc(-n2c(=O)c3cccnc3n2CC(=O)Nc2ccccc2C(=O)OC)c1	none (no result: D2 PAM-2, D2 antag, D2 ag-1, D2 ag-2)
COC(=O)[C@@H]1[C@H]2C[C@H]3c4[nH]c5ccccc5c4CCN3C[C@@H]2CC[C@@H]1O	D2 antag 58.1
CN1CCc2c(n(CC(O)CNCc3ccccc3)c3ccccc23)C1=O (stereo not given)	D2 antag 66.3
Cc1cc(NC(=O)CSc2ncc(C(=O)Nc3ccc(C)c(C)c3)c(=O)n2C)no1	none (no result: D2 PAM-2, D2 antag, D2 ag-2)
CSc1nc2ccccc2c(=O)n1C1CCCCC1	none
O=c1c2ccccc2nc(SCc2ccc([N+](=O)[O-])cc2)n1-c1ccccc1	none (no result: D2 ag-1)
CCOC(=O)c1ccc(NC(=O)/C(C#N)=C/c2ccc(OC)cc2)cc1	none (no result: D2 PAM-2, D2 antag, D2 ag-1, D2 ag-2)
O=C(c1ccco1)N1CCN(Cc2cn[nH]c2-c2ccc(F)cc2F)CC1	none
CCN1CCCC1CNC(=O)c1cc(OC)c(OC)c(OC)c1 (stereo not given)	none
CCNc1nc(CSc2ccccc2)nc2sc(C)c(C)c12	D2 antag 39
O=C1CC(c2ccncc2)c2cc3c(cc2N1)OCO3 (stereo not given)	D2 antag 37.2
CC1CCN(CCCCOc2ccc([N+](=O)[O-])cc2)CC1	none
COc1ccccc1C(C)NCC(=O)NCc1ccc(C)cc1 (stereo not given)	D2 antag 37
CN(C)CCNC(=O)c1ccc(CS(=O)(=O)c2c(Cl)cccc2Cl)o1	none
CCOC(=O)c1ccc(NS(=O)(=O)c2ccc(Br)s2)cc1	none (no result: D2 PAM-2, D2 antag, D2 ag-2)
CC(C)CC(=O)Nc1ccc(C(=O)CN2C(=O)NC3(CCOc4ccccc43)C2=O)cc1 (stereo not given)	D2 PAM-1 33
CCc1ccc(N2CC(C)Cn3c2nc2c3c(=O)n(CC(=O)O)c(=O)n2C)cc1 (stereo not given)	none (no result: D2 PAM-2, D2 antag, D2 ag-2)
COc1cc2nc(CN3CCN(S(=O)(=O)c4ccc(C)c(C)c4)CC3)[nH]c(=O)c2cc1OC	D2 PAM-1 32.3
CC(C)CN(C(=O)c1cccc(S(=O)(=O)N2CCN(c3ccc(F)cc3)CC2)c1)C1CCS(=O)(=O)C1 (stereo not given)	D2 antag 34.6
COc1cc(CN(C(=O)COc2ccc(F)cc2)c2ccccn2)cc(OC)c1OC	none (no result: D2 PAM-2, D2 antag, D2 ag-1, D2 ag-2)
O=C(CCc1ccccc1)NNC(=S)NCc1ccc(Cl)cc1	none
COc1ccc(N2CCN(C(=O)C(C)n3c(=O)cc(C(F)(F)F)c4c(C)nn(C)c43)CC2)cc1 (stereo not given)	none (no result: D2 PAM-2, D2 antag, D2 ag-2)
Cc1ccc(S(=O)(=O)CCC(=O)Nc2ccc(OC(F)(F)F)cc2)cc1	none (no result: D2 PAM-2, D2 antag, D2 ag-2)
CN1C(C(=O)Nc2ccc(OC(F)(F)F)cc2)=CC(c2ccc3c(c2)OCO3)=NS1(=O)=O	D2 PAM-1 75!
Cc1cc(C)cc(NC(=O)CCC(=O)Nc2nnc(C(F)(F)F)s2)c1	none
O=C(Nc1ccccn1)c1ccc2c(c1)S(=O)(=O)c1ccccc1C2=O	none
O=C(COC(=O)c1cc([N+](=O)[O-])ccc1N1CCOCC1)c1ccc(OC(F)F)cc1OC(F)F	D2 antag 44, D2 ag-2 inconclusive
COc1ccc(CNC(=O)CCc2nnc3n(CC(C)C)c(=O)c4ccccc4n23)cc1	none (no result: D2 PAM-2, D2 antag, D2 ag-2)
CC1=Nc2cccc3cccc(c23)N1	D2 PAM-2 55.6
Cc1cc(OCC(=O)OCC(=O)N2CCc3ccccc3C2)ccc1Cl	D2 PAM-1 36.3
CC(c1ccccc1)n1cc(C(=O)NCC2CCCO2)nn1 (stereo not given)	D2 antag 40
CCCCOc1ccc(-c2nc(-c3cccnc3)no2)cc1	D2 antag 34.4
CCOC(=O)C1(CCc2ccccc2)CCN(Cc2cccc3nccnc23)CC1	D2 antag 65.3
